Laboratory results as given in PubChem BioAssay.

target: Left-right determination factor 2 (Homo sapiens) (UniProt O00292); assay: LEFTY2 binders on small-molecule microarrays, primary screen, biochemical, small-molecule microarray, 635 nm fluorescence scan (AID 1110); settings: LEFTY2 binding, higher = more signal
Sequence (O00292 whole entry, looked up): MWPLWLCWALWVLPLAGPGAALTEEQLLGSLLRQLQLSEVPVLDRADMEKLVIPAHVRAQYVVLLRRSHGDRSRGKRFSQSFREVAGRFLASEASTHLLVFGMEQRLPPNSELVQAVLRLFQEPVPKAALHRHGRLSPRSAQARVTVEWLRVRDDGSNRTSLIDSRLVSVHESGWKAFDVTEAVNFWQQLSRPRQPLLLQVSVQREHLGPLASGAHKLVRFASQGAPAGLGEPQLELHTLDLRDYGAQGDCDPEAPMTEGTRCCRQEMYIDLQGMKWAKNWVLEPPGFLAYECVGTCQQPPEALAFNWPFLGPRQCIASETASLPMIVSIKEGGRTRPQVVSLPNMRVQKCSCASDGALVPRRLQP

SMILES	composite z-score
COC(=O)[C@H](C)NC(=O)CCC1CC(OC(=O)NCCc2ccc(F)cc2)CC2(CCCC(COC(=O)NCCc3ccc(Cl)cc3)O2)O1 (stereo not given in full)	1.2
C=COC[C@H]1CN2[C@@H](CC[C@@H](C)[C@@H]2c2ccc(Br)cc2)C(=O)O1	0.792
CN1C(=O)C2C=CC(C(O)c3ccc(Br)cc3)N(N(c3ccccc3)c3ccccc3)C2C1=O (stereo not given)	-0.0937
COC(=O)[C@H](C)NC(=O)[C@@H](C)CO	0.5
O=C1[C@H]2[C@H]3[C@H](O)[C@H](O)CC(=NOCc4ccccc4)[C@@H]3CC[C@H]2C(=O)N1Cc1ccccc1	0.509
CC(C)[C@@H](OCc1ccccc1)[C@H](C)C=NOC[C@@H](C)[C@H](OCc1ccccc1)C(C)C	0.885
CCOC(=O)[C@H](Cc1ccccc1)NC(=O)CCC1CC(OC(=O)NCc2ccc3c(c2)OCO3)CC2(CCCC(COC(=O)NCC3CCCCC3)O2)O1 (stereo not given in full)	0.617
COC(=O)[C@@H]1CC[C@H](C)[C@@H](c2ccc(C)cc2)N1C(=O)c1ccc(C=NOC[C@@H](O)COCc2ccco2)cc1	0.283
Cc1cc2c(nc1C)CCCN2CC(O)CN1CCN(C)CC1 (stereo not given)	0.625
C=C(CCCC)C(=O)CC[C@@H](OC(C)=O)c1cccc(OCCO)c1	0.333
CCOC(=O)[C@H](Cc1ccccc1)NC(=O)CCC1CC(OC(=O)NCc2ccc3c(c2)OCO3)CC2(CCCC(COC(=O)NCC(c3ccccc3)c3ccccc3)O2)O1 (stereo not given in full)	0.45
C#CCCCON=C1C[C@@H](O)[C@@H](O)[C@@H]2[C@@H]3C(=O)N(c4cccc(Oc5ccccc5)c4)C(=O)[C@@H]3CC[C@@H]12	0.159
CC(C)CON=C1C[C@@H](O)[C@@H](O)[C@@H]2[C@@H]3C(=O)N(C[C@@H]4CCCO4)C(=O)[C@@H]3CC[C@H]12	0.781
CCN1C(=O)[C@H]2[C@H]3[C@H](O)[C@H](O)CC(=NO[C@@H]4O[C@H](CO)[C@@H](O)[C@H](O)[C@H]4O)[C@@H]3CC[C@H]2C1=O	-0.251
COc1ccc(-c2ccc3c(n2)CCCN3CC(O)CN2CCCc3nc(C)c(C)cc32)cc1 (stereo not given)	0.728
CO[C@H]1O[C@H](CO)[C@@H](OC(=O)Nc2ccc3c(c2)OCO3)[C@H](OC(=O)Nc2ccccc2-c2ccccc2)[C@@H]1OC(=O)Nc1ccccc1-c1ccccc1	0.232
COC(=O)CC1OC1[C@H](C)[C@@H](OC)C(C)C (stereo not given in full)	0.389
CO[C@@H]1COC(=O)CC=C[C@@H](C)[C@@H]2C=C[C@H](O)[C@@H](COC(=O)[C@H](C)NC(=O)CC=C[C@H]1C)O2	0.433
N#Cc1ccc(NN2C(C(O)c3cc(C(F)(F)F)cc(C(F)(F)F)c3)C=CC3C(=O)N(c4ccccc4)C(=O)C32)cc1 (stereo not given)	0.224
CCOC(=O)NN=C1C[C@@H](O)[C@@H](O)[C@@H]2[C@@H]3C(=O)N(C[C@@H]4CCCO4)C(=O)[C@@H]3CC[C@@H]12	0.238
COCCOC(=O)N1C(=O)[C@@]2(c3cc(C#CC4(O)CCCCCC4)ccc31)[C@H](C(=O)N1CCN(c3ncccn3)CC1)[C@H]1C(=O)O[C@H](c3ccccc3)[C@H](c3ccccc3)N1[C@@H]2c1ccc(OCCO)cc1	0.519
C=CC[C@]1(C(=O)NCc2ccccc2)N=C(c2ccc(OCCCO)cc2)O[C@H]1c1ccccc1	-0.778
COc1ccc(O[C@H]2C=C[C@@H](c3ccccc3)O[C@@H]2COC(=O)CCC(C)=NOC(C)CN2CCCCc3nc(C)c(C)cc32)cc1 (stereo not given in full)	-0.106
CO[C@@H]1COC(=O)CC=C[C@@H](C)[C@@H]2C=C[C@@H](O)[C@@H](COC(=O)CC=C[C@H]1C)O2	1.12
CCOC(=O)[C@H](Cc1ccccc1)NC(=O)CCC1CC(OC(=O)NCCc2ccc(F)cc2)CC2(CCCC(COC(=O)NCC(c3ccccc3)c3ccccc3)O2)O1 (stereo not given in full)	0.414
C[C@H]1CC[C@@H](C(=O)O)N[C@@H]1c1ccc(C#CCN(C)C)cc1	0.793
O=C1NC(=O)C2C1C=CC(C(O)Cc1ccccc1)N2Nc1ccccn1 (stereo not given)	0.185
CCOC(=O)CCN1C(=O)[C@H]2[C@H]3[C@H](O)[C@H](O)CC(=NOC[C@@H](O)COCc4ccco4)[C@@H]3CC[C@H]2C1=O	-0.157
CC(C)(C)N1C(=O)[C@H]2[C@H]3[C@H](O)[C@H](O)CC(=NOCc4ccccc4)[C@@H]3CC[C@H]2C1=O	1.08
COC(=O)[C@@]1(Cc2ccccc2)[C@H]2c3cc(C(=O)N4CCCC4)n(Cc4ccccn4)c3C[C@H]2CN1C(=O)c1ccccc1	0.0043
